# Results published in PMC5540273 (PLoS ONE, 2017).
# Test system: TAOK3
# Settings: concentration: 1 μM, replicates: in singlicate; n = 1
# 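Further: KINOMEscan kinase panel screen.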
row,Structure (SMILES),%Inh [%]
1,O=C(Nc1n[nH]c2cc(-c3ccsc3)ccc12)C1CC1 [SB-732932],26
2,CC[C@@H]1CO[C@H](C(=O)Nc2ccccc2)CN1c1cc(-c2ccc3c(N)n[nH]c3c2)nc(NC)n1 [GSK2376236],0
3,CNc1cc(-c2ccc3c(N)n[nH]c3c2)nc(N)n1 [GSK2224810],9
4,COC(=O)C(NC(=O)NC1CCN(c2ccnc(Nc3ccc(F)cc3)n2)C1)c1ccccc1 (stereo not shown) [GSK1379712],0
5,Cc1ccccc1Cn1ccn2c(=O)cc(N3CCOCC3)nc12 [GSK2269905],0
6,Fc1ccc(-c2nn3cccc(F)c3c2-c2ccncc2)cc1 [GW475620],0
7,COc1ccc(Nc2nccc(-c3ccc(NC(=O)c4cc5cc(F)ccc5[nH]4)cc3)n2)cc1 [GSK1229496],0
8,COc1ccc(Nc2nccc(N3CCC(NC(=O)c4cc5ccccc5s4)C3)n2)cc1 (stereo not shown) [GSK1379738],0
9,COc1ccc(-c2coc3ccc(-c4nnc(C)o4)cc23)cc1,0
10,CNCc1ccc2nc(NC(=O)c3ccc(C(C)(C)C)cc3)cn2c1,93.2
11,CS(=O)(=O)CCNCc1nc(-c2ccc3ncnc(Nc4ccc(OCc5ccccc5)c(Cl)c4)c3c2)cs1.Cl [GW582764],0
12,Cl.Cl.Cl.N#Cc1ccc(CCNc2nccc(-c3cccc(CN4CCNCC4)c3)n2)cc1 [GSK2137462],0
13,Cc1c(Cn2c3ccccc3n3c(=O)cc(N4CCOCC4)nc23)cccc1C(F)(F)F [GSK2306394],0
